High-throughput results (PubChem)
Six1-Eya2 blk: blocks human Six1 binding to Eya2. Q15475+O00167. 360,000 tested, 0.56% active. AlphaScreen GST-Six1/His-Eya2 binding, biochemical; hits give low values. activity change, % (test concentration not listed); in the data active means activity change below about -65%; inconclusive means mostly about -30% to -63%; further: on the % scale 0 is the no-effect control and ±100 the full control effect
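Compounds are tested against tagged Six1 and Eya2 proteins bridged by glutathione donor and nickel acceptor beads; after a one-hour incubation at 37 °C without light, AlphaScreen emission is recorded.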
JMJD2A Tudor inh: blocks the human JMJD2A Tudor domain; O75164; AlphaScreen JMJD2A-Tudor / H3K4me3 peptide binding; Potency, µM (top dose mostly 114 µM), without a hit: top-dose activity change, negative = inhibition, usual class: inhibitors; 390,000 tested, 4.4% active; further: potency means the concentration at half of the fitted maximal effect; on the % scale 0 is the no-effect control and ±100 the full control effect; nearly all actives have a fitted effect of over 50% in size
HP1b chromo inh: HP1-beta chromodomain-methylated histone interaction inhibition; P83916; AlphaScreen HP1-beta / biotin-H3K9me3 peptide binding; Potency, µM (highest dose often 114 µM), without a hit: at the top dose activity change, negative = inhibition, usual class: inhibitors; 390,000 tested, 0.56% active; AID 540317; further: potency means the concentration at half of the fitted maximal effect; nearly all actives have a fitted effect of over 70% in size
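Compound inhibition of the preformed complex between 50 nM HP1-beta and 50 nM biotinylated H3K9me3 peptide was read by AlphaScreen. Buffer was PBS pH 7.4 with 0.01% Tween-20. Incubations ran 30 min at room temperature, with 10 ug/mL donor/acceptor beads.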
CtBP-E1A blk: blocks the CtBP interaction with E1A | AlphaScreen GST-E1A/His-CtBP binding, 1536-well; hits give low values | activity change, % (concentration not given with the values) | 340,000 tested, 0.49% active | AID 651724; in the data active means activity change below about -65%; inconclusive means mostly about -30% to -63%; further: on the % scale 0 is the no-effect control and ±100 the full control effect
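GST-E1A and His-tagged CtBP (125 nM each as 5X stock) were preincubated with pin-transferred compound for 2 h at 37 °C in the dark, then glutathione donor and nickel acceptor beads were added for 1 h before AlphaScreen reading.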
BAZ2B block: blocks human BAZ2B | AlphaScreen BAZ2B-H3K14Ac peptide displacement | AID 504333 | 360,000 tested, 4.4% active | Potency, µM (series often up to 114 µM), without a hit: top-dose activity change, negative = inhibition, usual class: inhibitors | Q9UIF8; further: potency means the concentration at half of the fitted maximal effect; on the % scale 0 is the no-effect control and ±100 the full control effect; nearly all actives have a fitted effect of over 60% in size
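Inhibition is scored as reduced AlphaScreen emission. The BAZ2B/b-H3(5-23)K14Ac complex (50 nM each) in PBS pH 7.4, 0.01% Tween-20 meets compound (up to 110 uM) for 30 min at RT before bead addition.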
TDP1 inh: inhibitors of human tyrosyl-DNA phosphodiesterase TDP1. Q9NUW8. recombinant TDP1, AlphaScreen DNA substrate cleavage. Potency, µM (top dose mostly 130 µM), for the others: at the highest dose activity change, negative = inhibition, most hits filed as inhibitors. 350,000 tested, 0.28% active. AID 485290; further: potency means the concentration at half of the fitted maximal effect; on the % scale 0 is the no-effect control and ±100 the full control effect; nearly all actives have a fitted effect of over 40% in size
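E. coli-derived human Tdp1, 1 nM final. Cpd preinc 15 min RT; substrate 15 nM final, 5 min RT; AS bead mix 10 ug/ml final, 10 min RT. Signal loss = tyrosine-FITC cleavage. No-enzyme wells = max signal.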
G9a confirm: inhibits human G9a histone lysine methyltransferase, hit confirmation; shares compounds with JMJD2A Tudor inh; G9a H3K9 monomethylation, AlphaScreen, 2 h; Potency, µM, most hits filed as inhibitors; 370 tested, 89% active; AID 588344; further: potency means the concentration at half of the fitted maximal effect; nearly all actives have a fitted effect of over 65% in size
Active calls of the source: *; ? = inconclusive; . = no result given; [ ] = another dose, or the depositor's remark. Hits are enriched below; roughly 5.3% of the tested compounds scored in any of these assays. Unless noted, the call rests on the fitted dose curve; in most records, active means well fitted curve in the direction sought with a large enough effect; inconclusive means small, poorly fitted or top-dose-only effect, or another doubt; inactive means no such curve, though single readings can be large; an effect the other way counts as inactive or inconclusive.

SMILES	Six1-Eya2 blk	JMJD2A Tudor inh	HP1b chromo inh	CtBP-E1A blk	BAZ2B block	TDP1 inh	G9a confirm
CCCn1c(CNc2ccccc2O)nc2ccccc21	?	?	-7%	?	?	7%	11*
N#Cc1c(SCC(=O)Nc2cccc(C(F)(F)F)c2)sc2c(O)cc(=O)[nH]c12	-13	-29%	-7%	5	?	0%	.
COc1ccc(CNC(=O)Cn2nnc(-c3ccc(C(F)(F)F)cc3)n2)cc1	.	-29%	40%	.	-6%	12%	.
COc1cc2cc3c(N)c(C(=O)NCc4ccco4)sc3nc2cc1OC	?	-22%	30%	?	-4%	6%	.
CCOc1cc(CN2CCN(S(=O)(=O)c3ccc(C)cc3)CC2)ccc1OC	.	25µM*	?	.	50µM*	.	32*
O=C(CSc1nnc2c(n1)[nH]c1ccccc12)Nc1ccc2c(c1)OCO2	-22	-19%	-1%	-23	-33%	5%	1.6*
Cc1cc2n(n1)SC(Nc1cccc3ccccc13)N2 (stereo unspecified)	-5	50µM*	-6%	-5	-2%	5%	0.71*
CCOc1ccc(NC(=O)NCC2CCN(c3ccc(OC)cc3)C2)cc1 (stereo unspecified)	-3	-34%	-16%	-8	-7%	-2%	1.1*
Cc1ccc(CNc2ccc3c(c2)ncn3C)cc1	-3	?	-15%	-3	?	5%	8.9*
COc1ccc2c(c1)c1c(c(=O)n(-c3cccc(C)c3)c(=O)n1CC(=O)NCCC1=CCCCC1)n2C	.	2%	37%	.	1%	9%	.
COCCn1c(SCC(=O)Nc2cccnc2Cl)nc2cc(Cl)ccc2c1=O	-1	-6%	24%	-8	6%	-1%[56.1 µM]	.
CCc1ccc2oc(-c3cc(N)ccc3O)nc2c1	-20	-35%	4%	-2	-5%	8%	?
Cc1ccc(CNC(=O)CN2C(=O)COc3ccc(S(=O)(=O)N4CCC(C)CC4)cc32)cc1	.	-5%	41%	.	0%	6%	?
Cc1ccc(-c2cc(C(=O)N3CCN(S(=O)(=O)c4ccc(Br)cc4)CC3)[nH]n2)c(C)c1	.	-15%	14%	.	-2%	5%	.
Cc1cc(C(=O)N/N=C/c2c(C)n(C)c3ccccc23)n[nH]1	-1	-19%	9%	-9	-28%	4%	.
CC(CN1CCN(C)CC1)OC(=O)c1ccc(Cl)cc1 (stereo unspecified)	5	?	28%	-1	-6%	2%	.
Cc1c(Cl)cccc1NC(=O)c1cnc2sc(N3CCCC3)nn2c1=O	.	-8%	35%	.	-2%	3%	.
Cn1c(=O)c2c(-c3ccccc3Cl)n(-c3cc(Cl)ccc3O)cc2n(C)c1=O	.	-30%	3%	.	?	10%	.
O=C(COc1ccc(Cl)cc1)Nc1nnc(S(=O)(=O)N2CCc3ccccc32)s1	.	?	-9%	.	?	0%	45*
COC(=O)c1ccccc1NC(=O)Cn1c(SC)c(F)cnc1=O	0	-4%	38%	5	-1%	3%	8.9*
O=C(NC(c1ccccc1)c1cc(Cl)c2cccnc2c1O)c1cccnc1 (stereo unspecified)	.	.	.	.	1%	0%	.
CCN(Cc1ccccc1)Cc1c(O)ccc2c(=O)c(-c3ccccc3)c(C(F)(F)F)oc12	.	3%	86%	.	-6%	.	45*
Cc1ccc(C)n1C1CCS(=O)(=O)C1 (stereo unspecified)	8	-5%	10%	2	-7%	5%	.
CCc1ccccc1NC(=O)CN1CCN(C(=O)c2ccc(OCc3cn4ccccc4n3)cc2)CC1	-1	-14%	-7%	1	2%	-5%	.
Cc1ccc(CNc2ccc(N3CCOCC3)cc2)s1	?	50µM*	?	-23	45µM*	2%	10*
CSc1nnc(C2CCCN2)n1C (stereo unspecified)	?	?	27%	-9	18µM*	-6%	4.5*
COc1ccc(CCNC(=O)C(=O)Nc2ccc(C)cc2)cc1OC	.	-16%	32%	.	3%	-5%	.
